Assay results from PubChem BioAssay (NCATS).
Results filed as inconclusive are left out. Active and inactive are the calls of the source. The call rests on the fitted dose curve. Non-standard residues stand in square brackets, D forms with d. Residues, ends and D or L forms follow the SMILES beside them. ξ: configuration not given here. ξL = CC(C)CC(N)C(=O)O

Test: qHTS for inhibitors of Rabies Virus screened against the NCATS CANVASS Library (AID 1347402); further: 0% is about no effect
Settings: Rabies virus infection cell assay; series mostly up to 45.9 µM; activity change, negative = inhibition: at the top concentration
With C[C@@H](O)[C@H]1OC(=O)C=C2[C@]3(C)[C@H]4[C@H](OC(=O)[C@@]4(C)[C@@H](O)[C@H]4O[C@H]43)[C@H]3O[C@@]231 the “activity change, negative = inhibition” value was 6.7% (inactive). With COc1ccc2cc(NC(=O)C3=NO[C@H]4[C@H](O)C=C[C@@H](Cl)[C@@]4(O)C3)c(=O)oc2c1OC the “activity change, negative = inhibition” value was -7.85% (inactive). For C=C(NC(=O)c1csc(-c2nc3c(cc2O)-c2nc(cs2)C(=O)NC(C(C)O)C(=O)N/C(=C(\C)O)c2nc(cs2)C(=O)NC2c4nc(cs4)C(=O)NC(COC(=O)c4c5c6c(cccc6n4O)COC(=O)[C@@H](OC4C[C@](C)(O)[C@H](N(C)C)[C@H](C)O4)C2OC5)c2nc-3cs2)n1)C(N)=O (stereo not given in full), the “activity change, negative = inhibition” value was 38.6% (inactive). For O=C(O)CC1OC(=O)c2c(O)cccc21 (stereo not given), the “activity change, negative = inhibition” value was 3.89% (inactive). In the case of CCCCCCCCCCCCCCCC(=O)OC/C=C(\C)CCCC(C)CC(C)C(C)C (stereo not given), the “activity change, negative = inhibition” value is reported as 26.9% (inactive). In the case of CC(=O)O[C@H]1c2ccccc2-c2c3c(cc4c2[C@@H]1N(C(C)=O)CC4)OCO3, the “activity change, negative = inhibition” value is reported as -30.6% (inactive). With C1=C2CCCN[C@@H]2[C@@H]2CCN3CCCC[C@@H]3[C@H](C1)C2 the “activity change, negative = inhibition” value was -19.2% (inactive). For C/C1=C/[C@@H](C)[C@H](O)[C@@H](O)/C=C/CC/C=C/C(=O)O[C@@H]1[C@H](C)C(=O)CCCC1CC(=O)NC(=O)C1, the “activity change, negative = inhibition” value was -1.67% (inactive). For CC[C@@H](C)[C@H]1NC(=O)C(CC(C)C)NC(=O)[C@@H](CC(C)C)NC(=O)[C@H](Cc2c[nH]c3ccccc23)NC(=O)CNC(=O)[C@@H](CC(N)=O)NC1=O (stereo partly drawn) (cyclo(GW[dL][ξL][dI][dN])), the “activity change, negative = inhibition” value was -11.9% (inactive). With COc1cc2c(cc1OC)[C@@H](c1ccc3c(c1)OCO3)C(C)C(C)C2=O (stereo not given in full) the “activity change, negative = inhibition” value was -13.6% (inactive).
